Screens: PubChem, National Center for Advancing Translational Sciences (NCATS)
Only some compounds are listed: those with a hit (about 4.6% of all), similar ones and a draw of the others.
D1 ag – activates the human D1 dopamine receptor. AID 504660. P21728. activation, % at 2 µM. HEK293 T-REx D1 cells, calcium flux, agonist mode. hit rate 1% among 360,000; also: 0% is about no effect
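Inducible HEK293 T-REx D1 cells, force-coupled to calcium signalling, were plated at 4000 cells/well with tetracycline and held overnight at 30 C. After no-wash calcium dye loading, compound-evoked calcium rise over 180 s flagged agonists.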
TRHR PAM – allosteric enhancers of human TRH receptor; hit rate 0.66% among 360,000; P34981; enhancement, % at 2 µM; TRHR cells, fluo-8 calcium fluorescence, EC20 TRH enhancement; AID 493056; in the data active = enhancement above about 30%; also: 0% is about no effect
Target sequence (P34981 whole entry, looked up): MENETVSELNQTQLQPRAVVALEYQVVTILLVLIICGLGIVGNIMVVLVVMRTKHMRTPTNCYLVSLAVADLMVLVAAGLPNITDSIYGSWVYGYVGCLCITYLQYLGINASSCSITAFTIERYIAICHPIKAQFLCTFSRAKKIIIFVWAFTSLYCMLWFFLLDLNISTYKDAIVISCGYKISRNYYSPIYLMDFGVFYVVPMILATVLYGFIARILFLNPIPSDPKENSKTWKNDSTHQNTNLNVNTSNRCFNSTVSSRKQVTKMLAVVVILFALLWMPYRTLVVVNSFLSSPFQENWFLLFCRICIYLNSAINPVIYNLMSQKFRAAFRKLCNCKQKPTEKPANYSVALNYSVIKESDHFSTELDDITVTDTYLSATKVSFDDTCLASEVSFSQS
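TRHR-expressing cells loaded with fluo-8 calcium dye were read kinetically (ex 480/em 530) during compound addition, then stimulated with an EC20 of TRH (10 nM final). Enhancement of the Gq-mediated intracellular calcium response was scored.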
TRHR ag – TRH receptor (human) agonism; P34981; TRHR cells, calcium flux fluo-8, FDSS agonist mode; activation, % at 2 µM; hit rate 0.18% among 360,000; AID 493084; also: 0% is about no effect
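Agonist-mode FDSS calcium read (Ex 480/Em 530, 1 s cycles) in 1536-well TRHR cells with fluo-8 dye, after 10-cycle baseline and 23 nL compound addition; TRH at EC20 (10 nM final) added afterwards for the enhancer phase.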
D1 antag – antagonists of human D1 dopamine receptor | hit rate 3.2% among 360,000 | activity change, negative = inhibition, % at 10 µM | HEK293 TREx D1 cells, calcium flux, dopamine EC80; stronger effect = lower value | P21728; in the data active = activity change below about -30%; also: % is scaled to controls: 0 for no effect and ±100 for the full control effect
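Kinetic fluorescence of a calcium dye serves as the read-out. D1-expressing Hek293 Trex cells, induced overnight at 30 C, are exposed to compound for 180 s before an EC80 dopamine addition, then read 180 s further.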
D1 PAM – enhances dopamine response at the human D1 receptor; P21728; HEK293 TREx D1 cells, calcium flux, dopamine EC20 potentiation; potentiation, % at 10 µM; hit rate 0.036% among 360,000; AID 504651; in the data active = potentiation above about 30%; also: 0% is about no effect
Numbers without * were called inactive; . = no result shown; ! = not confirmed by another sample. Rule as the data show it, unless noted: active = activation above about 30%; inactive = the rest.

SMILES | D1 ag | TRHR PAM | TRHR ag | D1 antag | D1 PAM
Cc1ccc(CNC(=O)c2cc(NS(=O)(=O)c3ccc(C)cc3)ccn2)cc1 | -1 | 3 | 0 | -32* | 3
O=C(O)CC(C(=O)Nc1ccc(Cl)cc1Cl)C1CCCO1 (centres undefined) | 0 | -4 | 1 | -63* | -2
CCN1CCN(c2cc(C)c3cc(NC(=O)c4cccc(Cl)c4)ccc3n2)CC1 | 4 | 6 | 0 | 7 | -1
COc1ccc(Br)cc1CNC(=O)c1cc(=O)[nH]c2ccc(S(=O)(=O)N3CCCCC3C)cc12 (centres undefined) | -2 | 4 | 1 | -8 | 2
Cc1c(Cl)cccc1NC(=O)C(CCS(C)(=O)=O)N1Cc2ccccc2C1=O (centres undefined) | 1 | 0 | 0 | -3 | 7
COc1ccc(OC)c(NC(=O)COC(=O)c2ccc(S(=O)(=O)N3CCOCC3)cc2)c1 | 2 | 11 | -1 | -51* | 14
Cc1ccc(CNC(=S)Nc2ccc(C)c([N+](=O)[O-])c2)cc1 | 38* | -4 | 3 | -31* | -7
CCOc1ccc(CCNC(=O)Cn2nnc(-c3ccccc3Cl)n2)cc1OCC | 0 | 4 | -4 | 1 | -4
CCc1nnc(NC(=O)C(C)N2C(=O)C3C4C=CC(C4)C3C2=O)s1 (centres undefined) | 1 | 7 | 0 | -43* | 0
CCN(CC(=O)NC1CCS(=O)(=O)C1)S(=O)(=O)c1cc(C)ccc1C (centres undefined) | 0 | -2 | 0 | -55* | -12
COc1cc2ccccc2cc1C(=O)Nc1ccc2oc(-c3ccc(F)cc3Cl)nc2c1 | -2 | 4 | 0 | 4 | 1
Cc1ccc2oc(C(=O)N(C)Cc3ccc(C)o3)c(C)c2c1 | 1 | -3 | 0 | 2 | -6
O=C(c1ccc(COc2ccc(Cl)cc2)o1)N1CCN(Cc2ccc3c(c2)OCO3)CC1 | 11 | -7 | 2 | -43* | -11
Cc1ccc(-c2c(C)n3c4c(=O)n(C)c(=O)n(C)c4nc3n2CCCO)cc1 | -1 | -1 | -2 | 3 | -3
COc1ccc(-n2nc(C(=O)Nc3ccc(C(C)=O)cc3)nc2-c2ccccc2)cc1 | 4 | -2 | 0 | 20 | -2
CCOc1ccccc1NC(=O)C1CCN(S(=O)(=O)c2ccc3[nH]c(=O)oc3c2)CC1 | 0 | -1 | 0 | -15 | -4
Cc1ccccc1NC(=O)CCc1c(C)nc2c(c1C)c(=O)n(C)c(=O)n2C | 2 | 0 | 0 | -6 | -1
CN1/C(=C\C=C(/C#N)C(=O)Nc2ccc(Cl)cc2)C(C)(C)c2ccccc21 | 81* | 8 | 46* | 3 | -5
COCCn1c(C)cc(O)c(C(c2ccccc2)N2CCN(c3ccccc3F)CC2)c1=O (centres undefined) | 2 | -2 | 0 | -18 | -5
Cc1c(C(=O)N(C)C)sc2c1c(=O)n(-c1ccc(Cl)c(Cl)c1)c(=O)n2CC(=O)Nc1cccc(C(F)(F)F)c1 | 2 | 2 | 1 | 7 | -1
CCC(C)NS(=O)(=O)c1ccc(OCC(=O)Nc2ccc3c(c2)OCCO3)cc1 (centres undefined) | 6 | -4 | -1 | -43* | -6
Cc1cc(/C=C2/C(=O)N(C)C(=S)N2C)ccc1N1CCCC1 | 127* | -3 | 29 | . | 8
COC(=O)c1ccccc1S(=O)(=O)N1CCC(C(=O)OCc2cccc(OC)c2OC)CC1 | 44* | 4 | 1 | -39* | -1
COc1ccc(NC(=O)Nc2cccc(C)n2)c(OC)c1 | 1 | 33*! | -1 | -16 | -4
CCN(c1cccc(C)c1)S(=O)(=O)c1nnc(NC(=O)c2ccccc2Cl)s1 | 10 | -3 | 1 | 1 | 9
CCOc1ccc(S(=O)(=O)NCCC(=O)NCC(c2ccc(OC)cc2)N2CCCCC2)cc1 (centres undefined) | 2 | 12 | 0 | 3 | -2
COc1ccc(-c2nc(C)c(CCNC(=O)c3ccco3)s2)cc1 | 1 | -7 | -1 | 16 | 2
CCn1c(=O)c2sccc2n2c(CCC(=O)Nc3ccc(C(C)C)cc3)nnc12 | -1 | -5 | -2 | -16 | -1
COc1ccc(Cl)cc1NC(=O)c1cn(C2CCCC2)c(=O)c2c1c1ccccc1n2C | 2 | -3 | 0 | 4 | 1
Cc1ccc(CNC(=O)c2oc3ccc(S(=O)(=O)N4CCC(C)CC4)cc3c2C)cc1 | 2 | 21 | 0 | -19 | -1
